Results on 112 molecules are retold here after PubChem BioAssay AID1117361 (Southern Research Institute, 2015).

The whole screen tested about 3,600 compounds, of which about 900 (25%) were called active. The rule behind the calls is not given here. These entries were drawn from the full list. Measured potencies and affinities stand elsewhere.

The target in the assay is Protein Tat (Human immunodeficiency virus type 1 group M subtype B (isolate HXB2)) (UniProt P04608). Description: HIV-1 Tat–TAR interaction blockers – biochemical, fluorescence polarization, FAM-labeled TAR RNA, counter-screen for Vif-APOBEC3G degradation inhibitor project, dose response (AID 1117361). Particulars: Tat-TAR RNA binding; series mostly up to 100 µM. (In fluorescence polarisation assays a small probe gives low polarisation when free and higher when bound to something large.)
Regarding `COC(=O)c1ccc(NC(=O)CN2CCCC2)cc1`, the outcome was inactive.
Regarding `COC(=O)Cc1ccc(NC(=S)NNC(=O)C2CC2)cc1`, the molecule was called inactive.
For `CCc1nnc(NC(=O)CSc2nnc(Cc3ccccc3)o2)s1` the value was “inactive”.
For `COC(=O)c1c(NC(=O)CSc2nnc(CNc3ccc(Cl)cc3)o2)sc(C)c1C` the value was “inactive”.
The value for `CCOC(=O)C1=C(Cn2cnc3ccccc32)NC(=O)NC1c1ccc(OC)cc1` (configuration not stated) was “inactive”.
Turning to `Cc1ccc(C(=O)Oc2ccc(C(=O)COC(=O)c3cnccn3)cc2)cc1`, the molecule was classed as inactive.
In the case of `Cc1ccccc1N1CCN(Cc2c[nH]c3ccccc23)CC1`, the outcome is “inactive [at 50 µM]”.
For the molecule `CSc1ccc(/C=N/n2c(C3CCCCC3)n[nH]c2=S)cc1`, the outcome was inactive.
For `Cc1nc(C)c(C(=O)Nc2nc3c(C)cccc3s2)o1`, the outcome was inactive.
For `Clc1ccc(Sc2cc(N3CCOCC3)nc(-c3ccccc3)n2)cc1`, the molecule was called inactive.
In the case of `O=C(NC1=NCCS1)C1CC2CCC1C2` (configuration not stated), the call was inactive.
For `NC(=O)COC(=O)c1ccc(Oc2ccccc2)cc1` the value was “inactive”.
Take `CCOc1ccc2nc(NC(=O)CCn3cccc3)sc2c1`: the call was inactive.
For `CCOC(=O)N1CCN(C(=O)c2cc3c(s2)-c2ccccc2OC3)CC1` the value was “inactive”; for `COc1ccc(OC)c(S(=O)(=O)N2CCN(C)CC2)c1`, “inactive”; for `O=C1N(c2ccccc2)C2CS(=O)(=O)CC2N1c1ccc(Cl)c(Cl)c1` (configuration not stated), “inactive”.
For `COc1cccc(OC)c1C(=O)n1nc(C)cc1C`, the call was inactive.
The value for `Cc1cc(S(=O)(=O)n2ccnc2)c(Cl)cc1Cl` was “inactive”; that for `O=C(Cc1ccccn1)c1ccncc1` was “inactive”.
As to `Cc1ccc(N=Nc2ccc(O)c(/C=N\NC(=O)c3ccc(N)cc3)c2)cc1C`, the result was inactive.
The value for `O=C(N/N=C/c1cccnc1)c1cc(O)c(O)c(O)c1` was “inactive”; that for `CCC(Sc1nc(N)c(NC(=O)c2ccc(OC)c(OC)c2)c(=O)[nH]1)C(=O)OC` (configuration not stated) was “inactive”; that for `S=C(Nc1ccc(Oc2ccccc2)cc1)NC1CCCCC1` was “inactive”.
As to `CCCCCCc1nc2c(=O)[nH]c3ccccc3c2o1`, the molecule was called inactive.
`CCOC(=O)COn1c(=O)c(-c2ccc(Cl)cc2)[n+]([O-])c2ccccc21`: the molecule was classed as inactive.
As to `COc1ccccc1OCC(=O)NCC1CCCN(Cc2cnn(C(C)C)c2)C1` (configuration not stated), the outcome was inactive.
For `CCC(C)c1c(O)nc(SCC(=O)N2CCOCC2)[nH]c1=O` (configuration not stated) the value was “inactive”; for `CC1(C)CCC(=O)c2ccccc21`, “inactive”; for `O=C(Oc1ccccc1)c1cccc2cccnc12`, “inactive”.
The value for `CC(C)Cn1c(CCC(=O)O)ccc1-c1cccs1` was “inactive”; that for `O=C(O)CCC(=O)N(Cc1cccs1)Cc1cccs1` was “inactive”; that for `CCc1ccc(-c2nc(SCC(=O)NC3CCS(=O)(=O)C3)n[nH]2)cc1` (configuration not stated) was “inactive”.
Take `O=C(CNC(=O)Cn1cnc2sc3c(c2c1=O)CCCC3)NCc1ccccn1`: the molecule was classed as inactive.
For `Cc1cc(NC(=O)c2cncc(Br)c2)no1` the value was “inactive”.
For the molecule `O=C1c2ccccc2C(=O)N1OCCOCCOCCBr`, the call was inactive.
As for `O=C1CCC(CCC(=O)N2CCCC(C(=O)c3ccc4c5c(cccc35)CC4)C2)=NN1` (configuration not stated), the molecule was classed as inactive.
Regarding `Cc1ccc(OCc2ccc(C(=O)NN)o2)cc1C`, the molecule was classed as inactive.
Turning to `CN(C)C(=O)c1ccc(COc2ccccc2Br)o1`, the call was inactive.
The value for `CCOC(=O)c1cc2c(c(CCO)n1)[C@H](CCO)N(S(=O)(=O)C(C)(C)C)C2` was “inactive”.
The value for `COc1ccc(-n2c(Cc3cccn3C)nnc2SCC(=O)Nc2ccccc2)cc1` was “inactive”.
For `COc1ccc(OC)c(NC(=O)CSc2nnc(CCCO)n2-c2ccccc2)c1` the value was “inactive”.
As to `Cc1ccc(-n2c(SCC(=O)NCC3CCCO3)nc3c(c2=O)SCC3)cc1` (configuration not stated), the outcome was inactive.
The value for `O=C(CSc1nnc(-c2cccnc2)n1C1CCCCC1)NC1CCCCC1` was “inactive”; that for `Cc1cccc(-n2c(N)cc(=O)nc2SCC(=O)NC2CCCCC2)c1` was “inactive”; that for `O=C(Cc1cc(=O)[nH]c(=O)[nH]1)NCC1CCCO1` (configuration not stated) was “inactive”.
For `N#Cc1ccccc1S(=O)(=O)N1CCN(C(=O)CN2CCCC2c2cccs2)CC1` (configuration not stated) the value was “inactive”; for `COc1ccc(C(C)NC(=O)C2C(=O)NC3(C)CC2c2ccccc2O3)cc1` (configuration not stated), “inactive”.
For `O=C(O/N=C\c1ccc(N2CCCCC2)c([N+](=O)[O-])c1)c1c(F)cccc1F` the value was “inactive”; for `Nc1nc2n(n1)C(c1c(F)cccc1Cl)CC(c1ccc(F)cc1)N2` (configuration not stated), “inactive”; for `CCOC(=O)Cn1c(=O)c2c(nc3n2CCN3Cc2ccccc2)n(C)c1=O`, “inactive”.
Consider `O=C(Nc1ccccc1)c1ccc(S(=O)(=O)N(CCO)CCO)cc1`, for which the molecule was classed as inactive.
Regarding `COc1ccccc1NC(=O)C12CC3CC(C1)CC(c1ccc(C)cc1)(C3)C2`, the outcome was inactive.
`COc1ccc(N=c2scc(-c3ccc(OC)cc3)n2CCO)cc1`: the molecule was classed as inactive.
Regarding `COc1cc(OC)cc(C(=O)NNC(=O)c2ccccc2Br)c1`, the molecule was called inactive.
The value for `O=C(c1ccccc1Br)N1CCN(c2ccccc2)CC1` was “inactive”.
The value for `CC1=CC(C)(C)n2c(O)c(N=NC(N)=S)c3c(C)c(C)cc1c32` was “inactive”.
The value for `COc1ccccc1Oc1coc2cc(OC(=O)N3CCOCC3)ccc2c1=O` was “inactive”.
Turning to `O=C(O)c1ccc(Sc2nnnn2-c2ccccc2)c([N+](=O)[O-])c1`, the molecule was classed as inactive.
The value for `CCCCN(C)C(=O)c1cn(CC)c2ccc(S(=O)(=O)N(C)C)cc2c1=O` was “inactive”; that for `O=C(CCCc1c[nH]c2ccccc12)N1CCOCC1` was “inactive”.
The value for `O=C(O)c1ccc(NS(=O)(=O)c2cccc(C(=O)Nc3ccc([N+](=O)[O-])cc3)c2)cc1` was “inactive”; that for `COc1ccccc1C(=O)Nc1ccc(S(=O)(=O)Nc2cc(C)nc(C)n2)cc1` was “inactive”.
The value for `CCn1c(C(=O)N2CCCC(C(=O)NCCc3ccc(C)cc3)C2)cc2sccc21` (configuration not stated) was “inactive”; that for `CC1(C)Oc2ccc(C(=O)NC3CCCC3)cc2N(CC(=O)NC2CCCC2)C1=O` was “inactive”; that for `O=C(NC1CCCC1)c1ccc(CNc2c(N3CCOCC3)c(=O)c2=O)cc1` was “inactive”.
As to `CCCCOCCCNC(=O)c1ccc(OCC)cc1`, the outcome was inactive.
For `CCCNC(=O)c1cccc(Cn2nc(C)c(Br)c2C)c1` the value was “inactive”; for `CCC(Nc1nc(-c2ccccc2)nc2ccccc12)C(=O)O` (configuration not stated), “inactive”; for `Clc1ccc(Sc2oc(/C=N/n3cnnc3)cc2Br)cc1`, “inactive”.
With `O=C1C(Cl)=C(Nc2ccc3cn[nH]c3c2)C(=O)c2ccccc21`, the molecule was called inactive.
For `C/C(=N\NC(=O)C(C)Oc1ccc([N+](=O)[O-])cc1)c1ccccn1` (configuration not stated) the value was “inactive”; for `COC(=O)C1=C(C)N(C)C(C)=C(C(=O)OC)C1c1ccc(F)c(Br)c1`, “inactive”; for `COc1cc(OC)cc(C(=O)NC2CCN(C(=O)N3c4ccccc4Sc4ccccc43)CC2)c1`, “inactive”.
The value for `Nc1c(-c2ccccc2Cl)cnn1-c1cccc([N+](=O)[O-])c1` was “inactive”; that for `COc1ccc(-c2[nH]c(-c3ccc(C)cc3)nc2SCC(=O)NCc2ccco2)cc1OC` was “inactive”.
As to `COC(=O)Nc1sc2c(c1C(=O)NCc1ccco1)CCCC2`, the molecule was called inactive.
The value for `O=C1CC(SC(=Nc2ccccc2)Nc2ccccc2)C(=O)N1c1ccc(Cl)cc1` (configuration not stated) was “inactive”; that for `O=C(NCc1ccc(F)cc1)C1CCCN(C(=O)Nc2ccccc2)C1` (configuration not stated) was “inactive”.
For `CCOC(=O)CC1COc2ccccc2N1C(=O)c1ccc(C)cc1` (configuration not stated) the value was “inactive”.
Regarding `CS(=O)(=O)NCc1nnc(SCc2ccccc2C(F)(F)F)o1`, the molecule was called inactive.
The value for `CSc1oc(-c2ccccc2)nc1S(=O)(=O)c1ccc(C)cc1` was “inactive”.
The value for `COc1ccc2c(c1)c1ccc3c(c1n2C)C(=O)C=CC3=O` was “inactive”; that for `Cc1ccc2c(c1)c1ccc3c(c1n2C)C(=O)C=CC3=O` was “inactive”; that for `COc1cc2c(cc1NC(=O)COC(=O)Cn1cnc3ccccc31)oc1ccccc12` was “inactive”.
The value for `CCOC(=O)CSc1nnc(-c2cccnc2)n1Cc1ccccc1` was “inactive”; that for `CCOC(=O)C(CC(=O)O)=C(c1ccccc1)c1ccccc1` was “inactive”.
Consider `CCc1cccc(NC(=O)CN(C)S(=O)(=O)c2cccc3nsnc23)c1`, for which the result was inactive.
For `O=C(OCc1c(Cl)cccc1Cl)c1cccnc1Cl`, the result was inactive.
On to `Cc1ccc(-c2csc(NC(=O)C3CC=CCC3C(=O)O)c2C(=O)OC(C)C)cc1` (configuration not stated), for which the call was inactive.
The value for `O=C(C1CCN(S(=O)(=O)N2CCC3(CC2)OCCO3)CC1)N1CCOCC1` was “inactive”; that for `O=C(C1CCCO1)N1CCC(c2nc3ccccc3[nH]2)CC1` (configuration not stated) was “inactive”; that for `O=C(NCC1CC1)c1ccc2c3n(nc2c1)-c1ccccc1CO3` was “inactive”.
For `O=C(NNC(=O)c1ccccc1O)c1cc2ccccc2o1`, the molecule was called inactive.
For `COc1ccc(C(=O)NCc2cn3cccc(C)c3n2)cc1OC` the value was “inactive”; for `COc1ccc(Cl)c(NCCC(=O)O)c1`, “inactive”; for `O=C(NCc1cccnc1)c1cc(S(=O)(=O)N2CCCCC2)ccc1Cl`, “inactive”.
For the molecule `NS(=O)(=O)c1ccc(NC(=O)COC(=O)c2cc(Cl)ccc2[N+](=O)[O-])cc1`, the outcome was inactive.
For `CC(=O)Nc1ccc(/C=N/Nc2ccc(C(=O)c3c(C)cc4ccccn34)cc2[N+](=O)[O-])cc1`, the call was inactive.
The value for `Clc1ccc(/C(Cc2nc3ccccc3[nH]2)=N\Nc2ccccc2)cc1` was “inactive”; that for `Cc1c(Cl)cccc1NC(=O)CC(Cc1ccccc1)C(=O)O` (configuration not stated) was “inactive”.
The value for `COC(=O)c1cc2c(ccn2-c2ccc(F)cc2)n1CC(C)C` was “inactive”; that for `CC1CCN(c2nc3ccc(C(=O)N4CCN(Cc5ccccc5)CC4)cc3s2)CC1` was “inactive”; that for `CCOC(=O)CSc1nnc(CNC(=O)c2cccs2)n1-c1ccccc1` was “inactive”.
The value for `O=C(COC(=O)c1ccc(O)cc1O)NNC(=O)c1cccs1` was “inactive”; that for `COc1cccc(OC)c1OCCOCCn1cnc2ccccc2c1=O` was “inactive”.
Take `COCC(=O)NCc1nc2ccccc2[nH]1`: the outcome was “inactive [at 50 µM]”.
The value for `CCOc1cc(Cl)c(S(=O)(=O)NCc2ccccn2)cc1Cl` was “inactive”; that for `CCn1c(CNc2ccc(Cl)cc2)nnc1SCc1ccccc1` was “inactive”.
For `COc1cccc(/C=N/NC(N)=S)c1OCc1ccccc1Cl` the value was “inactive”.
For the molecule `Clc1ccc(CNc2ccc(CNc3ncn[nH]3)cc2)c(Cl)c1`, the molecule was called inactive.
With `CCOC(=O)CSc1nnc(CNc2ccc(Cl)cc2)n1-c1ccccc1`, the molecule was called inactive.
As to `CCCNC(=O)COC(=O)c1ccccc1OCc1ccc(Cl)cc1`, the molecule was called inactive.
